From PubChem BioAssay (EPA / NIEHS)
“And” between values parts separate entries of the source, which are not always exact repeats. Equal entries are not always repeated. Results filed as inconclusive are left out. Some structures have more than one record in an assay (separate samples or runs), and their calls can disagree. The source made the active and inactive calls. Rule for the calls, unless noted: active = hit-call score of the fitted dose curve at least 0.9, where 1 is the maximum; inactive = score below 0.9.

Tests used:
[1] = ATG_PBREM_CIS: Attagene CIS-FACTORIAL HepG2 Assay for human Phenobarbital-responsive Enhancer Module (PBREM) (AID 2282955); conditions: HepG2 PBREM cis-reporter, Attagene multiplexed transcription; actives raise or lower the signal
Outline: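 Endogenous transcription factors in human liver HepG2 cells drive a PBREM cis-element reporter, whose transcript level after 24 h treatment is quantified by RT-PCR with capillary electrophoresis; activity fitted in both directions against DMSO.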

[2] = biological target: Paired box protein Pax-6 (Homo sapiens) (UniProt P26367); assay: ATG_Pax6_CIS: Attagene CIS-FACTORIAL HepG2 Assay for human Paired Box 6 (PAX6) (AID 2282956); conditions: HepG2 CIS-FACTORIAL PAX6 reporter transcription, RNA readout; actives raise or lower the signal
Chain of Paired box protein Pax-6 (Homo sapiens) (P26367 whole entry, looked up): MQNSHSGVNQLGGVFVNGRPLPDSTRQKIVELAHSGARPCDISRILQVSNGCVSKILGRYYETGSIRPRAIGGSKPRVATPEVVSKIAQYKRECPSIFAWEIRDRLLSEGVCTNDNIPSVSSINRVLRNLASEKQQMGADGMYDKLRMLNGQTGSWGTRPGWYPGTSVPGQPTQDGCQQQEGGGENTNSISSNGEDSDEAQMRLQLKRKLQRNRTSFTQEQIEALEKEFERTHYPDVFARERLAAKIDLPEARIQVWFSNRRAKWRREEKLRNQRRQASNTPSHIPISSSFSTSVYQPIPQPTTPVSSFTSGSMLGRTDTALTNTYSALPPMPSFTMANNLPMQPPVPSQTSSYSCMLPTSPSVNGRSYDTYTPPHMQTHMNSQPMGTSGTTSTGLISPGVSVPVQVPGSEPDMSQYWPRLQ
Outline: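 Fluorescent RT-PCR products separated by capillary electrophoresis report PAX6-linked promoter mRNA in HepG2 cells 24 h post-dose. Curves fitted bidirectionally, DMSO as negative control.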

[3] = ATG_PXRE_CIS: Attagene CIS-FACTORIAL HepG2 Assay for human Pregnane X Receptor Element (PXRE) (AID 2282957); conditions: HepG2 Attagene CIS-FACTORIAL PXRE reporter, mRNA; actives raise or lower the signal
Outline: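 Fluorescent capillary electrophoresis of amplified reporter cDNA gave the signal, collected 24 h after dosing HepG2 cells that held transfected cis-element reporter constructs.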

[4] = ATG_Sox_CIS: Attagene CIS-FACTORIAL HepG2 Assay for human SRY-box transcription factor (SOX) (AID 2282960); conditions: HepG2 Attagene cis-factorial SOX reporter, mRNA; actives raise or lower the signal
Outline: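 Endogenous factor activity in human liver HepG2 cells carrying transfected cis-regulated reporter units. RNA taken 24 h post-dose, reverse-transcribed, PCR-amplified and sized by capillary electrophoresis. Gain or loss of signal fitted relative to DMSO.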

[5] = biological target: Transcription factor Sp1 (Homo sapiens) (UniProt P08047); assay: ATG_Sp1_CIS: Attagene CIS-FACTORIAL HepG2 Assay for human Specificity Protein 1 (Sp1) (AID 2282961); conditions: HepG2 Sp1 cis-reporter transcription, actives raise or lower the signal
Chain of Transcription factor Sp1 (Homo sapiens) (P08047 whole entry, looked up): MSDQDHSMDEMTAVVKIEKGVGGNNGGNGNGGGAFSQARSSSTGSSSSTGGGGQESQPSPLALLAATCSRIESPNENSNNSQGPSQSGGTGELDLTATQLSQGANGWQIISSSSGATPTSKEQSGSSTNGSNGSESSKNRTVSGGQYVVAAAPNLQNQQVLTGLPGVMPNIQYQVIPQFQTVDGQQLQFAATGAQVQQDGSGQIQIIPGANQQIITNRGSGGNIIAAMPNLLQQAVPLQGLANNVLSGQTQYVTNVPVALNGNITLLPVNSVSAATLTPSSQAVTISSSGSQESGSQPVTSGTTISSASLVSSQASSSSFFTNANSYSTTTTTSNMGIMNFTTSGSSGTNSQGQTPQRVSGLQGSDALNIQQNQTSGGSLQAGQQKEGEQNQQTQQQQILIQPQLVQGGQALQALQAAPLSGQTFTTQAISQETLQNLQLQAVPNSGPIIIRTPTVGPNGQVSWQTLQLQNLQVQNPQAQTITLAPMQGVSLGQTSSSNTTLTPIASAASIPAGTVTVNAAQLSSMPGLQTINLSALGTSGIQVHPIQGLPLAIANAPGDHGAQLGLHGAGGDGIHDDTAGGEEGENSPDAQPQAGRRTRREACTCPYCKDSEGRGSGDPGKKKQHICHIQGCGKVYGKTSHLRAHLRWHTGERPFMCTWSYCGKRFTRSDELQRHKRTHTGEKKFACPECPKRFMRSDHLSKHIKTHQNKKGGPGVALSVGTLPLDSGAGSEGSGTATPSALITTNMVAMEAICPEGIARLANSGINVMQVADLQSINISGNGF
Outline: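 Transient MRTU-transfected HepG2, 24 h compound exposure. Total RNA → oligo(dT) RT → PCR of reporter → 6-FAM primer extension → HpaI digest → CE. Endpoint fitted both directions vs DMSO.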

[6] = ATG_SREBP_CIS: Attagene CIS-FACTORIAL HepG2 Assay for human Sterol Regulatory Element Binding (SREBP) (AID 2282962); conditions: HepG2 Attagene cis-factorial SREBP reporter, mRNA; actives raise or lower the signal
Outline: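 Endogenous factor activity is measured in HepG2 through multiplexed reporter units under cis-element control. Following a 24 h incubation, reporter transcripts are reverse-transcribed, PCR-amplified and sized by capillary electrophoresis; activity is fitted in both directions relative to DMSO.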

[7] = biological target: Signal transducer and activator of transcription 3 (Homo sapiens) (UniProt P40763); assay: ATG_STAT3_CIS: Attagene CIS-FACTORIAL HepG2 Assay for human Signal Transducer and Activator of Transcription 3 (STAT3) (AID 2282963); conditions: HepG2, Attagene cis-factorial STAT3 reporter transcription; actives raise or lower the signal
Chain of Signal transducer and activator of transcription 3 (Homo sapiens) (P40763 whole entry, looked up): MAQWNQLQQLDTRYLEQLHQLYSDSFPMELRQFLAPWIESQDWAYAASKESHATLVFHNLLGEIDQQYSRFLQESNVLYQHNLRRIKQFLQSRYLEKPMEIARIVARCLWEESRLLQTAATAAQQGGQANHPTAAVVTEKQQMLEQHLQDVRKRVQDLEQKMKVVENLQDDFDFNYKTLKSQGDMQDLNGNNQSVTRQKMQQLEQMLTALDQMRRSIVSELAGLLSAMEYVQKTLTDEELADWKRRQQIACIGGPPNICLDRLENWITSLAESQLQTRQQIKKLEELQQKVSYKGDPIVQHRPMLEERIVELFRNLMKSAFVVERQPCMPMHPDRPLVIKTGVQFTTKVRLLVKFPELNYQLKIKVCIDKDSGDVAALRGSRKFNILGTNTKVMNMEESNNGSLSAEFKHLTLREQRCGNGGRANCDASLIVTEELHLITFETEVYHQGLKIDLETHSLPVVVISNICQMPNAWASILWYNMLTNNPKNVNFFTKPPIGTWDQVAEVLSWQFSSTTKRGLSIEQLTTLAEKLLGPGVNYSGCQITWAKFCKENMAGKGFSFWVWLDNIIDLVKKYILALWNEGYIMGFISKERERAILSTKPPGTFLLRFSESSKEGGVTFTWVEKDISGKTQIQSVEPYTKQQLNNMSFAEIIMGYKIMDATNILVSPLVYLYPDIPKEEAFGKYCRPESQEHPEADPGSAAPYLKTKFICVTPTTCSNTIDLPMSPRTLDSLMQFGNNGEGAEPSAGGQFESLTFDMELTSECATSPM
Outline: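 HepG2, MRTU-transfected, 24 h dosing. RNA → RT → PCR → FAM label → HpaI → CE. Bidirectional fit vs DMSO.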

[8] = ATG_TAL_CIS: Attagene CIS-FACTORIAL HepG2 Assay for human TAL Basal Promoter (AID 2282966); conditions: HepG2 Attagene cis-factorial TAL promoter reporter; actives raise or lower the signal;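 note: background control endpoint measuring basal TAL promoter reporter mRNA not a specific factor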
Outline: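 Transiently transfected HepG2 (cis-regulated reporter units), 24 h treatment, mRNA read by fluorescent CE after RT-PCR; bidirectional fit, DMSO baseline.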

[9] = ATG_TGFb_CIS: Attagene CIS-FACTORIAL HepG2 Assay for human Transforming Growth Factor (TGF) (AID 2282967); conditions: HepG2 Attagene CIS TGFb reporter, mRNA transcription; actives raise or lower the signal
Outline: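 Endogenous TGFB1-linked transcription factor activity read as reporter mRNA via RT-PCR and capillary electrophoresis, 24 h after dosing transiently transfected HepG2 cells. Gain or loss of signal fitted relative to DMSO.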

[10] = ATG_VDRE_CIS: Attagene CIS-FACTORIAL HepG2 Assay for human Vitamin D Receptor Element (VDRE) (AID 2282968); conditions: HepG2 VDRE cis-reporter transcription, actives raise or lower the signal
Outline: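 Steps: transfect HepG2 with multiple reporter transcription units; dose chemicals 24 h; isolate RNA; RT-PCR; label with 6-FAM primer extension; HpaI digest; capillary electrophoresis. Curves fitted both directions against DMSO.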

[11] = biological target: Estrogen receptor (Homo sapiens) (UniProt P03372); assay: ATG_ERa_TRANS: Attagene TRANS-FACTORIAL HepG2 Assay for human Estrogen Receptor alpha (ERa) (AID 2282970; active = hit-call score of the fitted dose curve at least 0.9, where 1 is the maximum); conditions: HepG2 Attagene TRANS ERa GAL4 reporter, mRNA
Chain of Estrogen receptor (Homo sapiens) (P03372 whole entry, looked up, the tested form may be a part): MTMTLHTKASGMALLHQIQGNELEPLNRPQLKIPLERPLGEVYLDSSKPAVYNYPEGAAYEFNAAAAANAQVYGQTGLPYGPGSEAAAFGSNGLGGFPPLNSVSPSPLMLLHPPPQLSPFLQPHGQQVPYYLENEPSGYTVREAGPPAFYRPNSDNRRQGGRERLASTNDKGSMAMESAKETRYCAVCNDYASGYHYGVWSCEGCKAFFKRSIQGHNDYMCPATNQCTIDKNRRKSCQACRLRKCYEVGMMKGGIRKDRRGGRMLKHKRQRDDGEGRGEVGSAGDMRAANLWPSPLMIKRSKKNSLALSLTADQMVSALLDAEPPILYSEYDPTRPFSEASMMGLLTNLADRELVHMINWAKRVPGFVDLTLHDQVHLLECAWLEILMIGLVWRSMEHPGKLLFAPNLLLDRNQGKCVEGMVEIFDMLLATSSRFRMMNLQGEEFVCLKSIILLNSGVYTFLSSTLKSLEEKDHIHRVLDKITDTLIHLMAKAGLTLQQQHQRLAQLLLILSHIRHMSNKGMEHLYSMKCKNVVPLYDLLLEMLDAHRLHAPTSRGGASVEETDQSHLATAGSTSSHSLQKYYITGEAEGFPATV
Outline: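 One of 30 multiplexed endpoints from a HepG2 TRANS system, this one reports ERa-Gal4-driven reporter mRNA. Transcripts were quantified 24 hours post-dosing by fluorescent RT-PCR and capillary electrophoresis, with activity scored as induction over DMSO.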

[12] = biological target: X-box-binding protein 1 (Homo sapiens) (UniProt P17861); assay: ATG_Xbp1_CIS: Attagene CIS-FACTORIAL HepG2 Assay for human X-box Binding Protein 1 (XBP1) (AID 2282972); conditions: HepG2 XBP1 cis-element reporter, Attagene multiplex; actives raise or lower the signal
Chain of X-box-binding protein 1 (Homo sapiens) (P17861 whole entry, looked up): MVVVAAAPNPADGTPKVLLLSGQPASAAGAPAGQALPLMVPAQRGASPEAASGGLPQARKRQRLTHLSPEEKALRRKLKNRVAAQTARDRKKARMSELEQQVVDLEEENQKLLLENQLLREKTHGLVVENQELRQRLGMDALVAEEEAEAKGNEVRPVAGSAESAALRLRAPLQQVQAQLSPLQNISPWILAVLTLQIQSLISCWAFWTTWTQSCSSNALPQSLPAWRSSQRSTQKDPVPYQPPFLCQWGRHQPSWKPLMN
Outline: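 Multiplexed cis-reporter readout in transfected HepG2 liver cells. Exposure lasted 24 hours. Activity in either direction was fitted against DMSO as negative control and baseline.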

[13] = ATG_GAL4_TRANS: Attagene TRANS-FACTORIAL HepG2 Assay for GAL4 (Internal Marker) (AID 2282976; active = hit-call score of the fitted dose curve at least 0.9, where 1 is the maximum); conditions: HepG2 Attagene TRANS GAL4 internal marker reporter
Outline: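 HepG2 cells transiently transfected with multiplexed GAL4-UAS reporter constructs were dosed for 24 h. Reporter mRNA was measured by RT-PCR, 6-FAM primer extension, HpaI digestion and capillary electrophoresis, and gain of signal was fitted relative to DMSO.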

[14] = ATG_PPRE_CIS: Attagene CIS-FACTORIAL HepG2 Assay for human Peroxisome Proliferator-activated Response Element (PPRE) (AID 2282958); conditions: HepG2 PPRE cis-element reporter, Attagene transcription factor profiling; actives raise or lower the signal
Outline: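 HepG2, transient MRTU transfection (cis promoter elements, endogenous TFs). 24 h dosing. RNA → oligo(dT) RT → PCR → 6-FAM primer extension → HpaI digest → CE. Bidirectional fit vs DMSO.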

[15] = ATG_RORE_CIS: Attagene CIS-FACTORIAL HepG2 Assay for human RAR-related Orphan Receptor Element (RORE) (AID 2282959); conditions: HepG2 Attagene cis-factorial RORE reporter, mRNA; actives raise or lower the signal
Outline: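 Transient MRTU transfection of human HepG2 liver cells (FuGene 6); 24 h compound exposure; TriZol RNA, oligo(dT) RT, PCR, FAM labeling, HpaI cut, CE fragment analysis. DMSO = negative control/baseline.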

[16] = ATG_TA_CIS: Attagene CIS-FACTORIAL HepG2 Assay for human TA Basal Promoter (AID 2282964); conditions: HepG2 Attagene CIS-factorial TA basal promoter reporter; actives raise or lower the signal
Outline: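 Background-control readout: TA basal promoter reporter mRNA, fitted in both directions relative to DMSO. Measured by RT-PCR and capillary electrophoresis 24 hours after treating HepG2 human liver cells transiently carrying multiplexed cis-regulated reporter constructs.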

[17] = ATG_TCF_b_cat_CIS: Attagene CIS-FACTORIAL HepG2 Assay for human T-Cell-Factor with beta-catenin (TCF/b-cat) (AID 2282965); conditions: HepG2 TCF/beta-catenin cis-reporter transcription, actives raise or lower the signal
Outline: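 Using capillary electrophoresis as the read-out, labelled reporter cDNA fragments from transiently transfected HepG2 were sized and quantified. Exposure lasted 24 hours; activity in either direction was referenced to DMSO.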

[18] = biological target: Steroid hormone receptor ERR1 (Homo sapiens) (UniProt P11474); assay: ATG_ERRa_TRANS: Attagene TRANS-FACTORIAL HepG2 Assay for human Estrogen-Related Receptor alpha (ERRa) (AID 2282971; active = hit-call score of the fitted dose curve at least 0.9, where 1 is the maximum); conditions: HepG2 Attagene TRANS reporter, ERRa transactivation
Chain of Steroid hormone receptor ERR1 (Homo sapiens) (P11474 whole entry, looked up, the tested form may be a part): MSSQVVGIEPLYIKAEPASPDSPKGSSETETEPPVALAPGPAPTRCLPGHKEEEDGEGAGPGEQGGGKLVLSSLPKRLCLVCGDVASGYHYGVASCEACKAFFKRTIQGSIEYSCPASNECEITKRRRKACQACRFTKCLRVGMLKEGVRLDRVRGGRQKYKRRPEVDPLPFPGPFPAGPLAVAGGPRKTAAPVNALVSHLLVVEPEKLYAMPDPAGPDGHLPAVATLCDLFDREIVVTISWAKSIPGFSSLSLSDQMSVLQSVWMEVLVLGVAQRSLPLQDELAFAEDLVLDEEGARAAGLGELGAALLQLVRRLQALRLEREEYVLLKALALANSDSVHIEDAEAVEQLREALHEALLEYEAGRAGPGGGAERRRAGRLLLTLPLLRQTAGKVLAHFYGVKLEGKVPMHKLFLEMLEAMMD
Outline: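 HepG2 cells transiently transfected with multiplexed GAL4-UAS reporter units reading chimeric ERRa-Gal4 activity; 24 h compound exposure. Reporter mRNA measured by RT-PCR, 6-FAM labelling, HpaI digest and capillary electrophoresis; gain of signal fitted versus DMSO baseline.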

[19] = biological target: Nuclear receptor subfamily 1 group I member 3 (Homo sapiens) (UniProt Q14994); assay: ATG_CAR_TRANS: Attagene TRANS-FACTORIAL HepG2 Assay for human Constitutive Androstane Receptor (CAR) (AID 2282969; active = hit-call score of the fitted dose curve at least 0.9, where 1 is the maximum;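 note: activators raise reporter mRNA above DMSO so AC50 marks induction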); conditions: HepG2 Attagene TRANS-FACTORIAL CAR reporter
Chain of Nuclear receptor subfamily 1 group I member 3 (Homo sapiens) (Q14994 whole entry, looked up, the tested form may be a part): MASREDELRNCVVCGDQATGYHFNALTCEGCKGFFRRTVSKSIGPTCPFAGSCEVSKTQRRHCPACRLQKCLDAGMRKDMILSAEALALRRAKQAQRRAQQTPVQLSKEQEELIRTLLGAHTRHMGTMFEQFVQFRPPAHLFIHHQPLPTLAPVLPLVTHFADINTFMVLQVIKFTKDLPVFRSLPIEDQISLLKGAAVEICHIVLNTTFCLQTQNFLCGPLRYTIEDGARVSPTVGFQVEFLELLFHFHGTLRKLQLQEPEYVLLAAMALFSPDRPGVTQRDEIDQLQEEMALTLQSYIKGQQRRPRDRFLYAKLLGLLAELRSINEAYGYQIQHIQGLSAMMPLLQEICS
Outline: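 Steps: transient transfection of HepG2 with multiple GAL4-UAS reporter units; 24 h compound incubation; RNA isolation, RT-PCR, 6-FAM primer extension, HpaI digest; capillary electrophoresis. Gain-of-signal relative to DMSO negative control.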

[20] = ATG_M_19_TRANS: Attagene TRANS-FACTORIAL HepG2 Assay for M19 Transcription Factor (Internal Marker) (AID 2282974; active = hit-call score of the fitted dose curve at least 0.9, where 1 is the maximum); conditions: HepG2 Attagene TRANS-FACTORIAL M19 internal marker reporter
Outline: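 Fluorescence of 6-FAM-labelled reporter cDNA fragments, separated by capillary electrophoresis, served as the readout. These derived from HepG2 cells carrying transfected GAL4-UAS reporter units after 24 h dosing, with DMSO as negative control.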

Measured: AC50

CCc1cccc(O)c1
active: [3] 28.1 µM | [10] 49.3 µM
not listed: [14] | [15] | [16] | [17] | [18] | [19] | [20]
inactive: all other assays above

O=S1(=O)CC(Cl)(Cl)C(Cl)(Cl)C1
active: [2] 5.97 µM | [10] 3.71 µM
not listed: [1] | [12] | [13] | [19] | [20]
inactive: all other assays above

O=c1cc[nH]cc1
active: [9] 0.0823 µM
not listed: [3] | [10] | [11] | [13] | [18] | [20]
inactive: all other assays above

CCOC(=O)C=Cc1ccccc1
not listed: [3] | [18]
inactive: all other assays above

CCOC(=O)COC(=O)c1ccccc1C(=O)OCC
not listed: [3] | [13] | [14] | [18] | [20]
inactive: all other assays above

Cc1cccc(C)c1
not listed: [3] | [11] | [13] | [18] | [19] | [20]
inactive: all other assays above

[Na+]
inactive: [1] | [2] | [3] | [4] | [5] | [6] | [7] | [8] | [12] | [20] | [13]

C[C@]12CC[C@@H]3c4ccc(O)cc4CC[C@H]3[C@@H]1CC[C@@H]2O
inactive: [1] | [2] | [14] | [15] | [4] | [5] | [6] | [7] | [16] | [17] | [8] | [9] | [10] | [19] | [18] | [12] | [20] | [13]
active: [14] 27 µM | [6] 26.5 µM and 25.8 µM | [10] 8.99 µM and 4.21 µM

CCCCOCCOCCOCCO
not listed: [3] | [8] | [17]
inactive: all other assays above

OC[C@H]1O[C@@H](O[C@H]2[C@H](O)[C@@H](O)[C@H](O)O[C@@H]2CO)[C@H](O)[C@@H](O)[C@H]1O
not listed: [3] | [8] | [9] | [10] | [14] | [15] | [18]
inactive: all other assays above

C=CC(=O)OCC(CO)(COC(=O)C=C)COC(=O)C=C
active: [2] 11.9 µM | [14] 117 µM | [16] 100 µM | [17] 5.46 µM | [9] 54.2 µM | [10] 0.708 µM
not listed: [1] | [11] | [19] | [20]
inactive: all other assays above

[O-]/[N+](=N\O)c1ccccc1
active: [11] 42.3 µM
not listed: [3] | [9] | [12] | [13] | [15] | [20]
inactive: all other assays above

CC(=O)CCC(=O)O
not listed: [3] | [8] | [11] | [13] | [14] | [18]
inactive: all other assays above

CC(=O)CC(C)(C)C1CCCCC1
not listed: [3] | [10]
inactive: all other assays above

C=CCCCCCCCCC(=O)OCC
active: [9] 0.332 µM
not listed: [3] | [8] | [10] | [14] | [17] | [19] | [20]
inactive: all other assays above

CCC(C)(C)C1CCC(OC)CC1 (centres undefined)
active: [11] 58.7 µM
not listed: [3] | [9] | [10] | [12] | [13] | [18]
inactive: all other assays above

CC/C=C\CCOC(=O)C(C)C
not listed: [1] | [11] | [15] | [18] | [19] | [20]
inactive: all other assays above

c1ccc2scnc2c1
active: [3] 55.6 µM
not listed: [1] | [16] | [18] | [19] | [20]
inactive: all other assays above
